Bioassay records from PubChem BioAssay.
p53 reactivator: qHTS assay for re-activators of p53 using a Luc reporter; Potency, µM (top dose mostly 92.2 µM), inactives show top-dose activity change, positive = activation, hits mostly activators; 320,000 compounds, 0.063% hits; H1299 p53-A138V BP100-luciferase reporter, luminescence, 24 h; note: potency is the fitted concentration of half-maximal effect; % of control where 0% means no effect; nearly all actives have a fitted effect of over 45% in size
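H1299 (p53-null), stable ts p53-A138V + BP100-Luc; 1000 cells/well, Opti-MEM/10% FBS; cpd 4 pt, 1:5; 24 h, 37 deg C, 5% CO2; detection reagent 10 min RT; luminescence.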
VP16 counter: VP16 counterscreen qHTS for inhibitors of ROR gamma transcriptional activity | Drosophila S2 Gal4-VP16 UAS-luciferase, luminescence, 20 h | Potency, µM (series often up to 53.6 µM), for inactives: at the top dose activity, negative = inhibition, hits mostly inhibitors | 310,000 compounds, 3.5% hits | AID 2546, 2010;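 note: Gal4-VP16 expression switched on by copper sulfate through the metallothionein promoter; potency is the fitted concentration of half-maximal effect; % is set by controls: 0 for no effect and ±100 for the full control effect; nearly all actives have a fitted effect of over 50% in size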
RORgamma inh: qHTS for inhibitors of ROR gamma transcriptional activity. AID 2551, 2010. Potency, µM (series often up to 53.6 µM), for inactives: at the highest dose activity change, negative = inhibition, actives largely listed as inhibitors. 310,000 compounds, 5.4% hits. Drosophila S2 Gal4-RORgamma UAS-luciferase reporter, 20 h. Nuclear receptor ROR-gamma (Mus musculus), P51450; note: potency is the fitted concentration of half-maximal effect; % is set by controls: 0 for no effect and ±100 for the full control effect; nearly all actives have a fitted effect of over 60% in size
Target sequence (P51450 whole entry, looked up, the tested form may be a part): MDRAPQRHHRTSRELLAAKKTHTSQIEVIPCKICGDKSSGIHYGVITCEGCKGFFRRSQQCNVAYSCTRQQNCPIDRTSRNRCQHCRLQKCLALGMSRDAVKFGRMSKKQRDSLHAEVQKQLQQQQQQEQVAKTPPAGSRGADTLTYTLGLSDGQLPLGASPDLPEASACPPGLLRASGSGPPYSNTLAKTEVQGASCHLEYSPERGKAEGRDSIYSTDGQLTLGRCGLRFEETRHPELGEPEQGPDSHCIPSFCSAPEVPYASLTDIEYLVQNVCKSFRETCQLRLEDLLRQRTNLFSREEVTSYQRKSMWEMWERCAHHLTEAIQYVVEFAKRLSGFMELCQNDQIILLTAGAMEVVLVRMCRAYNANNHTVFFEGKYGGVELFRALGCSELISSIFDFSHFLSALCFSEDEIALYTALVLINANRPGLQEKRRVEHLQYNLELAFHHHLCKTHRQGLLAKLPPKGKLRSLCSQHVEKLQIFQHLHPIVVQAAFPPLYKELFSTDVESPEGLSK
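Stably transfected Drosophila Schneider cells are the test system, with ROR gamma fused to Gal4 and luciferase under UAS control; luminescence is read after 20 hr of 700 uM copper sulfate induction at ambient temperature.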
Six1-Eya2 inh: qHTS Assay for Inhibitors of the Six1/Eya2 Interaction. AlphaScreen GST-Six1/His-Eya2 binding, biochemical; stronger effect = lower value. 360,000 compounds, 0.56% hits. AID 651725, 2012. Homeobox protein SIX1 (Homo sapiens) + Protein phosphatase EYA2 (Homo sapiens), …. activity change, % (no concentration beside the values); in the data active = activity change below about -65%; inconclusive = mostly about -30% to -63%; note: % is set by controls: 0 for no effect and ±100 for the full control effect
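Six1/Eya2 binding was read as AlphaScreen signal after compounds were pinned into GST-Six1 plus His-tagged Eya2 (5X stock 250/500 nM) in pH 8.0 Tris/NaCl/TCEP buffer, beads added, then incubated 1 h, 37 C, dark.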
CtBP-E1A inh: qHTS Assay for Inhibitors of the CtBP/E1A Interaction; activity change, % (concentration not given with the values); 340,000 compounds, 0.49% hits; CtBP / adenovirus E1A interaction (AlphaScreen); AlphaScreen GST-E1A/His-CtBP binding, 1536-well; stronger effect = lower value; in the data active = activity change below about -65%; inconclusive = mostly about -30% to -63%; note: % is set by controls: 0 for no effect and ±100 for the full control effect
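Protein mix (5X: 125 nM each GST-E1A, His-CtBP) was incubated with pinned compound 2 h at 37 deg C in dark, in 50 mM Tris pH 8.0 buffer with 300 mM NaCl. Glutathione donor and nickel acceptor beads followed; AlphaScreen signal read after 1 h.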
* = called active by the depositor; ? = inconclusive; . = no result given; [ ] = dose if it differs, or a comment. An excerpt weighted towards active compounds, which were near 5.4% of everything screened. Unless noted, calls come from the whole dose curve; as a rule, active = well fitted curve in the direction sought with a large enough effect; inconclusive = small, poorly fitted or top-dose-only effect, or another doubt; inactive = no such curve, though single readings can be large; an effect the other way counts as inactive or inconclusive.

SMILES	p53 reactivator	VP16 counter	RORgamma inh	Six1-Eya2 inh	CtBP-E1A inh
CC(=O)[C@]1(O)Cc2c(O)c3c(c(O)c2[C@@H](O[C@H]2C[C@H](N)[C@H](O)[C@H](C)O2)C1)C(=O)c1c(O)cccc1C3=O	.	7.1µM*	3.5µM*	.	.
COc1cc2c(cc1OC)CN(C(=S)NC(=O)c1ccccc1)CC2	-4%	3.2µM*	5.6µM*	6	.
NCc1csc(Nc2cc(Oc3ccccc3)ncn2)n1	.	.	.	?	-77*
Cc1ccc(N2CCN(/N=C/c3ccncc3)CC2)cc1	-5%	14µM*	-3%	-21	-17
CCOC(=O)CNC(=S)n1cnc(N)n1	-2%	-15%	7.9µM*	0	18
Cc1cc(/C=N/NC(=O)c2cccc([N+](=O)[O-])c2)c(C)n1-c1ccccc1	24%	4.5µM*	3.5µM*	-23	?
Cc1ccc(-c2csc3ncnc(Sc4nnc(CN5CCCCCC5=O)o4)c23)cc1	-49%	?	10µM*	3	5
CCOC(=O)C1(CC2CCCCO2)CCN(Cc2nc3ccccc3[nH]2)CC1 (configuration not stated)	0%	7%	0%	4	10
CC(C)NC(=O)N[C@H]1CC[C@H](CC(=O)NCc2ccc(Oc3ccccc3)cc2)O[C@@H]1CO	.	.	.	6	-2
CCCCNc1c([N+](=O)[O-])cc(C(=O)O)cc1[N+](=O)[O-]	1%	3%	7%	6	-14
CC(=O)c1ccc(NS(=O)(=O)c2cccc(C(=O)Nc3ccccc3C(=O)O)c2)cc1	14%	-9%	11%	-8	.
CCc1nnc(NC(=O)CCc2ccc(C)o2)s1	3%	4%	?	-4	-2
CC(=O)NC(c1ccccc1)c1nc(-c2ccc(Cl)cc2)cs1 (configuration not stated)	.	.	.	0	2
Cc1ccn2cc(-c3cccc([N+](=O)[O-])c3)nc2c1	-5%	?	10µM*	-2	-6
CN(C)CCCN(C(=O)c1ccc2c(c1)OCCO2)c1nc2ccc(Cl)cc2s1	?	?	-6%	.	.
CCC(Sc1nc2ccsc2c(=O)n1Cc1ccc(C(=O)O)cc1)C(=O)Nc1ccc(C)c(Cl)c1 (configuration not stated)	-12%	-4%	23%	-1	.
CC1(C)S[C@@H]2[C@H](NC(=O)Cc3ccccc3)C(=O)N2[C@@H]1C(=O)O	.	-4%	-2%[10 µM]	.	.
COCCn1c(=O)c(CCc2ccccc2)nc2cnc(Oc3cccc(Cl)c3)nc21	.	17%	?	.	.
O=C(NCC1CCOCC1)c1ccc(-c2ccc(F)c(F)c2)c2ccoc12	.	.	.	-5	-2
CC(=O)Oc1c(-c2ccco2)oc2ccccc2c1=O	8%	?	13µM*	-18	-22
S=c1nccc(-c2ccc(Cl)cc2)[nH]1	2%	5µM*	2.8µM*	3	5
Cc1ccc(CC2S/C(=N/N=C/c3ccco3)NC2=O)cc1 (configuration not stated)	1%	11µM*	1.4µM*	6	0
COCCNC(=S)NNC(=O)c1cc(C2CC2)nc2ccccc12	14%	-27%	11µM*	6	1
CCCCNC(=O)C1(C)CCN1C(=O)c1ccc(F)cc1Cl (configuration not stated)	.	.	.	11	0
CCNC(=O)CC1S/C(=N/N=C(\C)c2ccccc2)NC1=O (configuration not stated)	-2%	-11%[10 µM]	-2%	3	.
SMILES	p53 reactivator	VP16 counter	RORgamma inh	Six1-Eya2 inh	CtBP-E1A inh
CCOc1ccc(NC(=O)CCCc2cc(-c3ccc(OCC)cc3)on2)cc1	-6%	1.3µM*	0.13µM*	2	-1
C/C(=N\NC(N)=S)c1ccc2c(c1)OCCO2	14%	?	5µM*	-6	0
Cc1cccc(C(=O)NC(=S)Nc2ccccc2C(=O)O)c1	9%	-10%	1%	-8	-7
CN(C)CC/C=C1\c2ccccc2COc2ccc(CC(=O)O)cc21	.	-10%	-3%[10 µM]	.	.
Cc1cccc(/C=N/n2c(-c3ccco3)n[nH]c2=S)c1	3%	-20%	?	-1	-1
CC(=O)Nc1ccc(NC(=O)c2cccc(-c3cc4ccccc4oc3=O)c2)cc1	?	-7%	?	4	-2
Cc1nc2ccccc2n1CSc1ccccc1	5%	-29%	14µM*	15	5
CCOC(=O)C(=Cc1ccccc1)C(=O)OCC	.	13µM*	13µM*	.	.
CCn1cc(C(=O)NC(=S)Nc2ccccc2Br)cn1	17%	10µM*	7.1µM*	2	1
Cc1cccc(-n2ncc3c2CCCC3NC(=O)C2(C(N)=O)CC2)c1C (configuration not stated)	-8%	7.9µM*	?	1	-4
O=C(O)c1cccc([N+](=O)[O-])c1	.	-1%	-15%	.	.
COc1ccc(CCNC(=S)Nc2ccccc2C)cc1	-5%	20µM*	5µM*	-5	-6
Cc1c(Cl)cccc1NC(=S)N1CCN(S(=O)(=O)c2cccs2)CC1	?	1%	?	2	1
O=C(CCSc1ccccc1)Nc1ccc(S(=O)(=O)Nc2ncccn2)cc1	0%	2%	5%	3	-4
CCCc1ccc(OC(=O)c2cccs2)cc1	0%	-6%	-7%	39	42
COc1ccc(NC(=O)NNC(=O)c2cc(C3CC3)nc3ccccc23)c(OC)c1	-9%	-4%	?	1	-4
Cc1[nH]c2ccccc2c1C(=O)C(C)OC(=O)c1ccc([N+](=O)[O-])o1 (configuration not stated)	4%	-23%	14µM*	-25	-2
CCOC(=O)Cc1cc(=O)n2[nH]cc(-c3ccc(Cl)cc3)c2n1	0%	?	11µM*	8	9
CCOCCCNC(=S)NCCCNc1nc2c(C)cc(C)cc2cc1C#N	-2%	0%	-33%	39	6
COc1ccc(OC)c(Cc2nnc(CCC(=O)NCc3ccsc3)o2)c1	6%	16%	13%	1	0
Cc1onc(-c2c(Cl)cccc2Cl)c1-c1nnc(-c2ccc(Cl)cc2)o1	0%	?	-15%	-7	-16
Cc1cccc(/C(N)=N/OC(=O)c2ccc(Br)o2)c1	?	?	13µM*	4	14
Cc1cc(C)n(CC2CC(=O)N(c3ccc(F)c(Cl)c3)C2=O)n1 (configuration not stated)	-3%	4%	14µM*	6	4
CN(C)c1ccc(N/C=C/C(=O)c2ccccc2)cc1	-15%	10µM*	5.6µM*	-30	?
N#Cc1c(Nc2ccccc2C(F)(F)F)s[nH]c1=O	1%	11µM*	14µM*	-1	-3
S=c1[nH]c(-c2ccc(Cl)cc2)cs1	18%	0%	7.1µM*	-15	7
